Potency data for 40 compounds are collected here from PubChem BioAssay (Tox21).

Records with an inconclusive call do not appear. A call without a number means that no potency is given here. Active and inactive are the calls of the source. The call rests on the fitted dose curve.

One assay is described as follows: p53 small molecule agonists, cell-based qHTS assay with human liver microsomes (AID 1963577). Further: potency means the concentration at half of the fitted maximal effect. The settings on record: HCT-116 p53RE-bla with human liver microsomes, ratio, 16 h; series mostly up to 66 µM. An outline of the steps: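 p53RE-bla reporter cells were pre-incubated 5 h at 37 C, then treated with compounds plus human liver microsomes (0.5 mg/mL final) and NADPH (0.5 mg/mL final) for 16 h at 37 C. Beta-lactamase activity was read by LiveBLAzer fluorescence after 2 h at room temperature.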
With `CCN(CC)C(=O)N[C@@H]1C=C2c3cccc4[nH]cc(c34)C[C@@H]2N(C)C1`, the Potency result is “inactive”.

For `O=[N+]([O-])c1ccc2c3c(cccc13)CC2`, the Potency entry was “inactive”.

For `CCCN(CCC)C(=O)Cc1c(-c2ccc(Cl)cc2)nc2ccc(Cl)cn12`, the Potency entry was “inactive”.

With `CC(C)[C@H](C(=O)O[C@H](C#N)c1cccc(Oc2ccccc2)c1)c1ccc(Cl)cc1`, the Potency entry is “inactive”.

On to `CCC(C(N)=O)N1CCCC1=O` (stereo not given), for which the Potency result is “inactive”.

In the case of `CCOC(=O)C(Cl)Cc1cc(-n2nc(C)n(C(F)F)c2=O)c(F)cc1Cl` (stereo not given), the Potency result was “inactive”.

For `CCO/N=C(\CC)C1=C(O)CC(c2c(C)cc(C)cc2C)CC1=O` (stereo not given), the Potency entry was “inactive”.

Turning to `Oc1ccc2ccc3cccc4ccc1c2c34`, the Potency entry was “inactive”.

`O=C(O)CCCCCCNC1c2ccccc2CCc2ccccc21`: the Potency entry is “inactive”.

On to `COP(=O)(OC)O/C(=C\Cl)c1cc(Cl)c(Cl)cc1Cl`, for which the Potency was 40.8 µM (active).

As to `CS(=O)(=O)c1ccc(C(=O)C2C(=O)CCCC2=O)c(Cl)c1COCC(F)(F)F`, the Potency result is “inactive”.

Turning to `O=C(N/N=C/c1ccc([N+](=O)[O-])o1)c1cc([N+](=O)[O-])cc([N+](=O)[O-])c1O`, the Potency entry is “inactive”.

As to `CCCCC(=O)Cl`, the Potency result is “inactive”.

As to `COC(=O)C(C)N(C(=O)c1ccco1)c1c(C)cccc1C` (stereo not given), the Potency entry was “inactive”.

Turning to `COc1cnc(OC)n2nc(NS(=O)(=O)c3c(OCC(F)F)cccc3C(F)(F)F)nc12`, the Potency result was “inactive”.

With `COC1=CC(=O)O[C@@H](CCc2ccccc2)C1`, the Potency entry is “inactive”.

With `O=C1C(Cl)C(CCl)CN1c1cccc(C(F)(F)F)c1` (stereo not given), the Potency result is “inactive”.

As to `ClC(Cl)C(Cl)Cl`, the Potency entry was “inactive”.

Consider `CCCCCCCC(=O)Cl`, for which the Potency result was “inactive”.

On to `O=[N+]([O-])c1cc([N+](=O)[O-])c2ccccc2c1`, for which the Potency entry is “inactive”.

Take `CCCCCCCCCCCCN(C)C`: the Potency entry was “inactive”.

With `C=CC[C@]1(O)CC[C@H]2[C@@H]3CCC4=CC(=O)CCC4=C3C=C[C@@]21C`, the Potency entry was “inactive”.

Turning to `Cc1cccc2sc3nncn3c12`, the Potency result was “inactive”.

In the case of `CCCCC(CC)COC(=O)OOC(C)(C)C` (stereo not given), the Potency entry was “inactive”.

Turning to `CCOP(=O)(OCC)O/C(=C/Cl)c1ccc(Cl)cc1Cl`, the Potency was 2.57 µM (active).

`CNNC`: the Potency entry was “inactive”.

As for `C=C(Cl)CSC(=S)N(CC)CC`, the Potency result was “inactive”.

In the case of `O=C(CBr)Nc1ccc(Cl)cc1C(=O)c1ccccc1F`, the Potency result is “inactive”.

As to `Nc1ccc(Cl)cc1C(=O)c1ccccc1F`, the Potency entry is “inactive”.

Turning to `COc1ccc(C=O)cc1O`, the Potency result was “inactive”.

Turning to `C[C@]12C=CC(=O)C=C1CC[C@@H]1[C@@H]2CC[C@@]2(C)[C@H]1CC[C@]2(C)O`, the Potency result is “inactive”.

Take `COc1cc(CC(C)N)c(OC)cc1Br` (stereo not given): the Potency result is “inactive”.

For the compound `N#CCCl`, the Potency entry was “inactive”.

For the compound `CCCCCCCCCCCCCN1CC(C)OC(C)C1` (stereo not given), the Potency result is “inactive”.

For `CCN(CC)c1c([N+](=O)[O-])cc(C(F)(F)F)c(N)c1[N+](=O)[O-]`, the Potency result is “inactive”.

Consider `Cc1cccc(OP(=O)(Oc2cccc(C)c2)Oc2cccc(C)c2)c1`, for which the Potency entry is “inactive”.

With `O=C(Nc1ccc2[nH]ccc2c1)c1cc2cc(F)ccc2n1Cc1cccc(F)c1`, the Potency result was “inactive”.

Take `CSc1ccc(C(=O)C(C)(C)N2CCOCC2)cc1`: the Potency result is “inactive”.

With `NC1=NC(=O)C(c2ccccc2)O1` (stereo not given), the Potency result is “inactive”.

`COP(=S)(OC)Oc1c(Cl)cc(C)cc1Cl`: the Potency is 9.13 µM (active).

The next assay in a line: p53 small molecule agonists, cell-based qHTS assay with rat liver microsomes (AID 1963578). Conditions: HCT-116 p53RE-bla, beta-lactamase ratio, 16 h; series mostly up to 66 µM. An outline of the steps: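 p53RE-bla cells were exposed to compounds together with rat liver microsomes (0.5 mg/mL final) and NADPH (0.5 mg/mL final) for 16 h at 37 C, then read by LiveBLAzer beta-lactamase fluorescence after 2 h at room temperature.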
On the technique in general: qHTS replaces the single test concentration by a dilution series.
`CCC(C(N)=O)N1CCCC1=O` (stereo not given): the Potency entry is “inactive”.

Regarding `CCO/N=C(\CC)C1=C(O)CC(c2c(C)cc(C)cc2C)CC1=O` (stereo not given), the Potency entry was “inactive”.

For the compound `O=C(O)CCCCCCNC1c2ccccc2CCc2ccccc21`, the Potency result is “inactive”.

Turning to `O=C1C(Cl)C(CCl)CN1c1cccc(C(F)(F)F)c1` (stereo not given), the Potency result is “inactive”.

Take `O=[N+]([O-])c1cc([N+](=O)[O-])c2ccccc2c1`: the Potency entry is “inactive”.

In the case of `O=C(CBr)Nc1ccc(Cl)cc1C(=O)c1ccccc1F`, the Potency entry was “inactive”.

With `Nc1ccc(Cl)cc1C(=O)c1ccccc1F`, the Potency entry was “inactive”.

With `COc1ccc(C=O)cc1O`, the Potency entry is “inactive”.

Take `COc1cc(CC(C)N)c(OC)cc1Br` (stereo not given): the Potency result is “inactive”.

For `N#CCCl`, the Potency result is “inactive”.

For `CCN(CC)c1c([N+](=O)[O-])cc(C(F)(F)F)c(N)c1[N+](=O)[O-]`, the Potency result is “inactive”.

With `O=C(Nc1ccc2[nH]ccc2c1)c1cc2cc(F)ccc2n1Cc1cccc(F)c1`, the Potency entry is “inactive”.

For `NC1=NC(=O)C(c2ccccc2)O1` (stereo not given), the Potency entry is “inactive”.

A further assay in a line: p53 small molecule agonists, cell-based qHTS assay with human liver microsomes: qHTS cell viability counter screen (AID 1963579). Further: nearly all actives have a fitted effect of over 45% in size. The settings on record: p53RE-bla HCT-116 viability, ATP luminescence, 16 h, HLM; series mostly up to 66 µM. In short, it runs like this:
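p53RE-bla cells (4,000/well) were pre-incubated 5 h at 37 C, then given compounds in DMSO plus human liver microsomes (0.5 mg/mL final) and NADPH (0.5 mg/mL final) for 16 h at 37 C. Viability was read by CellTiter-Glo luminescence.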
On to `CCN(CC)C(=O)N[C@@H]1C=C2c3cccc4[nH]cc(c34)C[C@@H]2N(C)C1`, for which the Potency entry was “inactive”.

On to `O=[N+]([O-])c1ccc2c3c(cccc13)CC2`, for which the Potency entry was “inactive”.

Consider `CCCN(CCC)C(=O)Cc1c(-c2ccc(Cl)cc2)nc2ccc(Cl)cn12`, for which the Potency entry is “inactive”.

Take `CC(C)[C@H](C(=O)O[C@H](C#N)c1cccc(Oc2ccccc2)c1)c1ccc(Cl)cc1`: the Potency entry is “inactive”.

As for `CCOC(=O)C(Cl)Cc1cc(-n2nc(C)n(C(F)F)c2=O)c(F)cc1Cl` (stereo not given), the Potency result is “inactive”.

Take `Oc1ccc2ccc3cccc4ccc1c2c34`: the Potency entry is “inactive”.

With `COP(=O)(OC)O/C(=C\Cl)c1cc(Cl)c(Cl)cc1Cl`, the Potency entry is “inactive”.

As to `CS(=O)(=O)c1ccc(C(=O)C2C(=O)CCCC2=O)c(Cl)c1COCC(F)(F)F`, the Potency result was “inactive”.

For `O=C(N/N=C/c1ccc([N+](=O)[O-])o1)c1cc([N+](=O)[O-])cc([N+](=O)[O-])c1O`, the Potency entry was “inactive”.

Consider `CCCCC(=O)Cl`, for which the Potency result was “inactive”.

Take `COC(=O)C(C)N(C(=O)c1ccco1)c1c(C)cccc1C` (stereo not given): the Potency entry is “inactive”.

`COc1cnc(OC)n2nc(NS(=O)(=O)c3c(OCC(F)F)cccc3C(F)(F)F)nc12`: the Potency result is “inactive”.

As to `COC1=CC(=O)O[C@@H](CCc2ccccc2)C1`, the Potency entry was “inactive”.

Take `ClC(Cl)C(Cl)Cl`: the Potency result was “inactive”.

Turning to `CCCCCCCC(=O)Cl`, the Potency result was “inactive”.

Regarding `CCCCCCCCCCCCN(C)C`, the Potency entry is “inactive”.

Take `C=CC[C@]1(O)CC[C@H]2[C@@H]3CCC4=CC(=O)CCC4=C3C=C[C@@]21C`: the Potency entry is “inactive”.

Take `Cc1cccc2sc3nncn3c12`: the Potency result was “inactive”.

Take `CCCCC(CC)COC(=O)OOC(C)(C)C` (stereo not given): the Potency entry is “inactive”.

Regarding `CCOP(=O)(OCC)O/C(=C/Cl)c1ccc(Cl)cc1Cl`, the Potency entry is “inactive”.

For the compound `CNNC`, the Potency entry was “inactive”.

For `C=C(Cl)CSC(=S)N(CC)CC`, the Potency entry is “inactive”.

`C[C@]12C=CC(=O)C=C1CC[C@@H]1[C@@H]2CC[C@@]2(C)[C@H]1CC[C@]2(C)O`: the Potency entry is “inactive”.

Consider `CCCCCCCCCCCCCN1CC(C)OC(C)C1` (stereo not given), for which the Potency result was “inactive”.

`Cc1cccc(OP(=O)(Oc2cccc(C)c2)Oc2cccc(C)c2)c1`: the Potency result is “inactive”.

As for `CSc1ccc(C(=O)C(C)(C)N2CCOCC2)cc1`, the Potency entry is “inactive”.

On to `COP(=S)(OC)Oc1c(Cl)cc(C)cc1Cl`, for which the Potency result was “inactive”.
